From PubChem BioAssay (Tox21)
Results filed as inconclusive are left out. The source made the active and inactive calls. Unless noted, the call rests on the fitted dose curve; in most records, active means well fitted curve in the direction sought with a large enough effect in the repeat runs; inconclusive means weak or mixed curves; inactive means no such curve, though single readings can be large; an effect the other way counts as inactive or inconclusive.

Assays:
[1] = molecular target: Peroxisome proliferator-activated receptor delta (Homo sapiens) (UniProt Q03181); test: qHTS assay to identify small molecule agonists of the peroxisome proliferator-activated receptor delta (PPARd) signaling pathway (AID 743212; calls by dose curve; further: on the % scale 0 is the no-effect control and ±100 the full control effect)
Chain of Peroxisome proliferator-activated receptor delta (Homo sapiens) (Q03181 whole entry, looked up): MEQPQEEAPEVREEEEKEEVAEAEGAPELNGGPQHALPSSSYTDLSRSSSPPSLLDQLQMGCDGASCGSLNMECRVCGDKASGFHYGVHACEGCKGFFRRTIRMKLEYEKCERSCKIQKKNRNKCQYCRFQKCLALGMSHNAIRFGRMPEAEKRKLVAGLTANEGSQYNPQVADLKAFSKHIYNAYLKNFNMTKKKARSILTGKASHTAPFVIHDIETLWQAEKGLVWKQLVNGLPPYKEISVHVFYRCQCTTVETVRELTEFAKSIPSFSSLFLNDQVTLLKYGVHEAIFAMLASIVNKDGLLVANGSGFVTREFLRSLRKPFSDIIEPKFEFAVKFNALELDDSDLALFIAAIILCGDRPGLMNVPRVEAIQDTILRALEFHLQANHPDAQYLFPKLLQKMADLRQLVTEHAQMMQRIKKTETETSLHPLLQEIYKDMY
Outline: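 Cells expressing a UAS-driven beta-lactamase reporter (PPARd-bla HEK293H) were given test compounds after a 5 h settle and kept at 37 C. Reporter activity was then measured as FRET fluorescence using LiveBLAzer B/G substrate.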

[2] = qHTS assay to identify small molecule antagonists of the peroxisome proliferator-activated receptor delta (PPARd) signaling pathway - cell viability counter screen (AID 743213); further: on the % scale 0 is the no-effect control and ±100 the full control effect; nearly all actives have a fitted effect of over 50% in size
Outline: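 Same-well viability: cells pre-incubated 5 h, dosed with compound plus 300 nM L165041, kept 17 h at 37 C, FRET substrate 2 h RT, then CellTiter-Glo 30 min RT and luminescence.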

[3] = molecular target: Peroxisome proliferator-activated receptor delta (Homo sapiens) (UniProt Q03181); test: qHTS assay to identify small molecule antagonists of the peroxisome proliferator-activated receptor delta (PPARd) signaling pathway (AID 743215; active means well fitted inhibition curve with a large enough effect in the signal ratio in the repeat runs, not every such curve was filed as active; the % refers to the signal ratio;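 further: cells stimulated with agonist L165041 at 300 nM final during compound exposure; series mostly up to about 62 µM; on the % scale 0 is the no-effect control and ±100 the full control effect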)
Outline: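 Agonist L165041 (300 nM final) added with compound to PPARd-bla HEK293H UAS-bla reporter cells; 17 h incubation at 37 C. Read-out: LiveBLAzer FRET substrate, 2 h at room temperature, fluorescence intensity.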

[4] = qHTS assay to identify small molecule agonists of the farnesoid-X-receptor (FXR) signaling pathway - cell viability counter screen (AID 743218); further: on the % scale 0 is the no-effect control and ±100 the full control effect; nearly all actives have a fitted effect of over 45% in size
Outline: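 Viability counter screen in the same wells: CellTiter-Glo luminescence, 30 min room-temperature incubation, measured after the beta-lactamase read. Cells were GeneBLAzer FXR-UAS-bla HEK 293T, compound-treated 16 h at 37C.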

[5] = molecular target: Vitamin D3 receptor (Homo sapiens) (UniProt P11473); test: qHTS assay to identify small molecule agonists of the vitamin D receptor (VDR) signaling pathway (AID 743222; calls by dose curve; further: on the % scale 0 is the no-effect control and ±100 the full control effect)
Chain of Vitamin D3 receptor (Homo sapiens) (P11473 whole entry, looked up): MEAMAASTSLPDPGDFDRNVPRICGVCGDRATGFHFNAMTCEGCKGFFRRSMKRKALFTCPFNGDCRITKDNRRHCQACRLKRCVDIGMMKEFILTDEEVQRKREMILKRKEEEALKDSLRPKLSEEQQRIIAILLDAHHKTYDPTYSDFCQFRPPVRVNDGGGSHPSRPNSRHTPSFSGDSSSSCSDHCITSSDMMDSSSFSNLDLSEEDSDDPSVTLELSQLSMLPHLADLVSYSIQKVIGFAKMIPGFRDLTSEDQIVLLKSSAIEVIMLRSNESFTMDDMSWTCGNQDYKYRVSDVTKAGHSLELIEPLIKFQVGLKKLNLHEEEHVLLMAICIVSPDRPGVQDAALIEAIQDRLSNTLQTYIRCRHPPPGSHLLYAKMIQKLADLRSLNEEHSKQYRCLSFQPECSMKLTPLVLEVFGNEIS
Outline: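 Agonist mode, beta-lactamase reporter: fluorescence from LiveBLAzer B/G FRET substrate (2 h, room temperature) read after 16 h compound treatment at 37 C of VDR-bla cells, which were pre-incubated 4 h after seeding.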

[6] = molecular target: Vitamin D3 receptor (Homo sapiens) (UniProt P11473); test: qHTS assay to identify small molecule antagonists of the vitamin D receptor (VDR) signaling pathway (AID 743223; active means well fitted inhibition curve with a large enough effect in the signal ratio in the repeat runs, not every such curve was filed as active; the % refers to the signal ratio; further: on the % scale 0 is the no-effect control and ±100 the full control effect)
Outline: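 Fluorescence from LiveBLAzer B/G FRET substrate, read after 2 h at room temperature, reflects beta-lactamase reporter activity in VDR-bla cells treated 16 h at 37C with compounds and agonist 1alpha,25-dihydroxyvitamin D3 (3 nM final).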

[7] = qHTS assay to identify small molecule agonists of the vitamin D receptor (VDR) signaling pathway - cell viability counter screen (AID 743224); further: series mostly up to about 63 µM; on the % scale 0 is the no-effect control and ±100 the full control effect; nearly all actives have a fitted effect of over 50% in size
Outline: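 Counter screen run in the same wells as the VDR-bla reporter assay: CellTiter-Glo luminescence, 30 min at room temperature, after 16 h compound treatment at 37C of cells pre-plated for 4 h.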

[8] = qHTS assay to identify small molecule antagonists of the vitamin D receptor (VDR) signaling pathway - cell viability counter screen (AID 743225); further: on the % scale 0 is the no-effect control and ±100 the full control effect; nearly all actives have a fitted effect of over 50% in size
Outline: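 Cells (VDR-UAS-bla HEK 293T) are plated, rested 4 h at 37C, dosed with compound and 3 nM final 1-alpha,25-dihydroxy vitamin D3, and incubated 16 h. Viability is taken from CellTiter-Glo luminescence in the reporter wells.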

[9] = qHTS assay to identify small molecule agonists of the NFkB signaling pathway (AID 1159509; active means well fitted curve in the direction sought with a large enough effect in the signal ratio in the repeat runs, not every such curve was filed as active; the % refers to the signal ratio)
Outline: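 Agonist activity was read as beta-lactamase-driven FRET change (460 and 530 nm emission, 405 nm excitation) following 1.5 hr substrate loading at room temperature. Beforehand, ME-180 NFkB-bla reporter cells were treated with compounds for 5 hr at 37 C.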

[10] = qHTS assay to identify small molecule agonists of the NFkB signaling pathway - cell viability counter screen (AID 1159515; calls by dose curve; further: series mostly up to about 61 µM; on the % scale 0 is the no-effect control and ±100 the full control effect; nearly all actives have a fitted effect of over 55% in size)
Outline: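 Read by CellTiter-Glo luminescence (30 min, room temperature) in the wells also used for the beta-lactamase FRET read. ME-180 NFkB-bla cells at 2,000 per well were plated overnight, then exposed to compound for 5 hr at 37 C.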

[11] = qHTS assay to identify small molecule agonists of the endoplasmic reticulum stress response signaling pathway (AID 1159516; active means well fitted activation curve with a large enough effect in the signal ratio in the repeat runs, not every such curve was filed as active; the % refers to the signal ratio; further: on the % scale 0 is the no-effect control and ±100 the full control effect)
Outline: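 Ratiometric FRET readout (405 nm excitation; 460 and 530 nm emission) of a beta-lactamase gene driven by the ER stress response element, after 2 hr substrate loading. HeLa ESRE-bla cells were seeded overnight and treated with compounds for only 5 hr at 37 C.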

[12] = qHTS assay to identify small molecule agonists of the endoplasmic reticulum stress response signaling pathway - cell viability counter screen (AID 1159517; calls by dose curve; further: series mostly up to about 61 µM; on the % scale 0 is the no-effect control and ±100 the full control effect; nearly all actives have a fitted effect of over 50% in size)
Outline: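 Cpd-treated ESRE-bla HeLa (5 hr, 37 C) → LiveBLAzer 2 hr RT → CellTiter-Glo 30 min RT → luminescence.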

[13] = qHTS assay to identify small molecule antagonists of the retinoid-related orphan receptor gamma (ROR-gamma) signaling pathway - cell viability counter screen (AID 1159520)
Outline: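 Tet-on ROR gamma CHO cells (1,000/well) were plated 4 hr, given compounds in DMSO for 2 hr at 37 C, then induced with 1 uM final doxycycline for 16 hr. Viability was read as ATP by CellTiter-Glo luminescence after 30 min.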

[14] = molecular target: Nuclear receptor ROR-gamma (Homo sapiens) (UniProt P51449); test: qHTS assay to identify small molecule antagonists of the retinoid-related orphan receptor gamma (ROR-gamma) signaling pathway (AID 1159521)
Outline: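 RORγ antagonism is scored from reduced reporter luminescence in Tet-on CHO cells. Induction used 1 uM final doxycycline hyclate for 16 h at 37 C, following a 2 h compound exposure.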

[15] = qHTS assay to identify small molecule agonists of the AP-1 signaling pathway - cell viability counter screen (AID 1159525; calls by dose curve; further: nearly all actives have a fitted effect of over 55% in size)
Outline: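 Each titration point was normalised to DMSO and tetra n-octyl ammonium bromide controls. The read was Cell Titer Glo luminescence after 30 min at RT, following 5 h compound exposure of ME-180 AP-1-bla cells at 37 °C.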

[16] = qHTS assay to identify small molecule agonists of the AP-1 signaling pathway (AID 1159526; calls by dose curve; further: on the % scale 0 is the no-effect control and ±100 the full control effect)
[17] = qHTS assay to identify small molecule agonists of the peroxisome proliferator-activated receptor delta (PPARd) signaling pathway - cell viability counter screen (AID 743211); further: on the % scale 0 is the no-effect control and ±100 the full control effect; nearly all actives have a fitted effect of over 55% in size
Outline: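 Viability of GeneBLAzer PPARd UAS-bla HEK293H cells was assessed after 17 h compound incubation at 37C, using CellTiter-Glo reagent added after the reporter read and luminescence recorded 30 min later.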

[18] = molecular target: Bile acid receptor (Homo sapiens) (UniProt Q96RI1); test: qHTS assay to identify small molecule antagonists of the farnesoid-X-receptor (FXR) signaling pathway (AID 743217; active means well fitted inhibition curve with a large enough effect in the signal ratio in the repeat runs, not every such curve was filed as active; the % refers to the signal ratio; further: on the % scale 0 is the no-effect control and ±100 the full control effect)
Chain of Bile acid receptor (Homo sapiens) (Q96RI1 whole entry, looked up): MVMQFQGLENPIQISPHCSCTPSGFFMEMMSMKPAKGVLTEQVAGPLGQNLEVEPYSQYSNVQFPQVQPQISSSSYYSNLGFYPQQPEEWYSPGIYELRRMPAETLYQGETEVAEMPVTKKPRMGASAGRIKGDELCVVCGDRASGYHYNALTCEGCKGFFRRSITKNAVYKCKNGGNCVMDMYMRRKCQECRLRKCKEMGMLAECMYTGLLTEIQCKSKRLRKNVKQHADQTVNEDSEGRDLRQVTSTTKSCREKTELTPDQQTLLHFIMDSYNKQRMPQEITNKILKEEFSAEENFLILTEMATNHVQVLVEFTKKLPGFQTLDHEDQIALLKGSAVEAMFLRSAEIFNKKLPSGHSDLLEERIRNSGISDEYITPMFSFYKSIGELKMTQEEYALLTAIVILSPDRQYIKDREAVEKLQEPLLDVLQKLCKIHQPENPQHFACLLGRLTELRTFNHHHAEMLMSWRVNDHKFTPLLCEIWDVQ
Outline: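 Antagonist mode: chenodeoxycholic acid at 50 uM final stimulates a UAS-driven beta-lactamase reporter in HEK 293T FXR-bla cells during 16 h, 37C compound exposure. Read-out is FRET substrate fluorescence after 2 h at room temperature.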

[19] = molecular target: Bile acid receptor (Homo sapiens) (UniProt Q96RI1); test: qHTS assay to identify small molecule agonists of the farnesoid-X-receptor (FXR) signaling pathway (AID 743220; active means well fitted activation curve with a large enough effect in the signal ratio in the repeat runs, not every such curve was filed as active; the % refers to the signal ratio; further: on the % scale 0 is the no-effect control and ±100 the full control effect)
Outline: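 FXR-UAS-bla HEK 293T cells carrying a UAS-driven beta-lactamase reporter were plated for 5 h at 37C/5% CO2, then exposed to DMSO-dissolved Tox21 10K compounds for 16 h at 37C. A LiveBLAzer B/G FRET substrate was loaded for 2 h at room temperature before fluorescence reading.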

[20] = qHTS assay to identify small molecule antagonists of the farnesoid-X-receptor (FXR) signaling pathway - cell viability counter screen (AID 743221; active means well fitted cell-killing curve with a large enough effect in the repeat runs, not every such curve was filed as active)
Outline: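 Quantitative HTS of the Tox21 10K library run in parallel with the beta-lactamase reporter read. HEK 293T cells carrying a UAS-driven bla reporter got compound and 50 uM CDCA (final) for 16 h; ATP-based luminescence followed.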

CC(C)=CCCC(C)CC(=O)O (stereo not drawn)
inactive: outcome [1] | Potency [2] | Potency [3] | Potency [4] | outcome [5] | outcome [6] | Potency [7] | Potency [8] | outcome [9] | outcome [10] | outcome [11] | outcome [12] | outcome [13] | Potency [14] | Potency [15] | outcome [16]

Cc1nc2c([nH]1)c(=O)n(C)c(=O)n2Cc1ccco1
inactive: Potency [17] | Potency [2] | outcome [18] | Potency [4] | outcome [19] | outcome [5] | outcome [6] | Potency [7] | Potency [8] | outcome [9] | outcome [10] | outcome [11] | outcome [12] | outcome [13] | Potency [14] | Potency [15] | outcome [16]

c1ccc([C@H]2CN3CCSC3=N2)cc1
inactive: outcome [1] | Potency [2] | Potency [3] | Potency [4] | Potency [20] | outcome [5] | Potency [7] | Potency [8] | outcome [9] | outcome [10] | outcome [11] | outcome [12] | outcome [13] | Potency [14] | Potency [15] | outcome [16]

Cc1cc2c(cc1S(N)(=O)=O)S(=O)(=O)CCC2
inactive: Potency [17] | Potency [2] | Potency [3] | outcome [18] | Potency [4] | Potency [7] | Potency [8] | outcome [9] | outcome [10] | outcome [11] | outcome [12] | outcome [13] | Potency [14] | Potency [15] | outcome [16]

CC(=O)Nc1ccc(S(N)(=O)=O)cc1
inactive: Potency [17] | outcome [1] | outcome [18] | Potency [4] | outcome [19] | outcome [5] | Potency [7] | Potency [8] | outcome [9] | outcome [10] | outcome [11] | outcome [12] | outcome [13] | Potency [14] | Potency [15] | outcome [16]

CN1CCCC1
inactive: Potency [17] | Potency [2] | outcome [18] | Potency [4] | outcome [19] | Potency [20] | outcome [5] | Potency [7] | Potency [8] | outcome [9] | outcome [10] | outcome [11] | outcome [12] | outcome [13] | Potency [14] | Potency [15] | outcome [16]

FC(F)OC(Cl)C(F)(F)F (stereo not drawn)
inactive: Potency [17] | outcome [1] | Potency [3] | outcome [18] | Potency [4] | outcome [19] | Potency [20] | Potency [8] | outcome [9] | outcome [10] | outcome [11] | outcome [12] | outcome [13] | Potency [14] | Potency [15] | outcome [16]

CCN(Cc1ccncc1)C(=O)C(CO)c1ccccc1 (stereo not drawn)
inactive: Potency [17] | Potency [2] | Potency [4] | outcome [5] | outcome [6] | Potency [7] | Potency [8] | outcome [9] | outcome [10] | outcome [11] | outcome [12] | outcome [13] | Potency [14] | Potency [15] | outcome [16]

OC(CCN1CCCCC1)(c1ccccc1)C1CC2C=CC1C2 (stereo not drawn)
inactive: Potency [17] | outcome [1] | Potency [3] | outcome [18] | Potency [4] | outcome [19] | outcome [5] | outcome [6] | Potency [8] | outcome [9] | outcome [10] | outcome [11] | outcome [12] | outcome [13] | Potency [14] | Potency [15] | outcome [16]

Nc1ccc(S(=O)(=O)Nc2ccnn2-c2ccccc2)cc1
inactive: Potency [17] | Potency [2] | outcome [18] | Potency [4] | outcome [19] | Potency [20] | outcome [5] | outcome [6] | Potency [7] | outcome [9] | outcome [10] | outcome [11] | outcome [12] | activity, negative = cytotoxicity [13] 2.08% [at 19 µM] | Potency [14] | viability change, negative = cytotoxic [15] 2.53% [at 15.8 µM] | outcome [16]

C[C@](N)(Cc1ccc(O)cc1)C(=O)O
inactive: activity change, negative = cytotoxicity [17] 3.74% [at 5.95 µM] | viability change, negative = cytotoxic [2] 17.6% [at 6.26 µM] | activity change, negative = inhibition [18] 3.49% [at 5.95 µM] | viability change, negative = cytotoxic [4] 17.1% [at 5.95 µM] | activation [19] 1.44% [at 5.95 µM] | activity change, negative = cytotoxicity [20] -5.83% [at 5.95 µM] | activity change, negative = cytotoxicity [7] -0.278% [at 5.95 µM] | viability change, negative = cytotoxic [8] 4.51% [at 6.95 µM] | activation [9] 0.267% [at 6.95 µM] | activity, negative = cytotoxic [10] 2.4% [at 6.95 µM] | activation [11] 0.0819% [at 6.95 µM] | activity change, negative = cytotoxicity [12] -6.6% [at 6.95 µM] | activity, negative = cytotoxicity [13] 1.71% [at 8.39 µM] | activity change, negative = inhibition [14] 10.5% [at 8.39 µM] | viability change, negative = cytotoxic [15] 6.35% [at 6.97 µM] | activation [16] -6.83% [at 6.97 µM]

CS(=O)(=O)O
inactive: Potency [17] | outcome [18] | outcome [19] | Potency [20] | outcome [5] | outcome [6] | Potency [7] | Potency [8] | outcome [9] | outcome [10] | outcome [11] | outcome [12] | outcome [13] | Potency [14] | Potency [15] | outcome [16]

O=C1OC(=O)C2CCCCC12 (stereo not drawn)
inactive: Potency [17] | Potency [2] | Potency [4] | Potency [20] | outcome [5] | outcome [6] | Potency [8] | outcome [9] | outcome [10] | outcome [11] | outcome [12] | outcome [13] | Potency [14] | Potency [15] | outcome [16]

COC(=O)[C@@H](N)Cc1ccc(O)c(O)c1
inactive: Potency [17] | Potency [2] | Potency [4] | Potency [20] | Potency [7] | Potency [8] | outcome [9] | outcome [10] | outcome [11] | outcome [12] | outcome [13] | Potency [14] | Potency [15] | outcome [16]

C=C(C)C(=O)OCCCCCCCC(C)C
inactive: Potency [17] | Potency [2] | Potency [4] | Potency [20] | outcome [5] | outcome [6] | Potency [8] | outcome [9] | outcome [10] | outcome [11] | outcome [12] | outcome [13] | Potency [14] | Potency [15] | outcome [16]

CN(C)CCCNCCCN(C)C
inactive: Potency [17] | Potency [2] | Potency [4] | Potency [20] | outcome [5] | outcome [6] | Potency [7] | outcome [9] | outcome [10] | outcome [11] | outcome [12] | outcome [13] | Potency [14] | Potency [15] | outcome [16]
